The full ranking holds about 33,000 sequences; the median of “E-score (-0.5 to 0.5)” is about -0.012, and the highest 2% start at about 0.27. The list comes from a sample in which the highest values are over-represented; it also holds similar and randomly drawn sequences.

For this experiment, the target named is T1, Vhr1 (UniProt P40522).
T1 sequence: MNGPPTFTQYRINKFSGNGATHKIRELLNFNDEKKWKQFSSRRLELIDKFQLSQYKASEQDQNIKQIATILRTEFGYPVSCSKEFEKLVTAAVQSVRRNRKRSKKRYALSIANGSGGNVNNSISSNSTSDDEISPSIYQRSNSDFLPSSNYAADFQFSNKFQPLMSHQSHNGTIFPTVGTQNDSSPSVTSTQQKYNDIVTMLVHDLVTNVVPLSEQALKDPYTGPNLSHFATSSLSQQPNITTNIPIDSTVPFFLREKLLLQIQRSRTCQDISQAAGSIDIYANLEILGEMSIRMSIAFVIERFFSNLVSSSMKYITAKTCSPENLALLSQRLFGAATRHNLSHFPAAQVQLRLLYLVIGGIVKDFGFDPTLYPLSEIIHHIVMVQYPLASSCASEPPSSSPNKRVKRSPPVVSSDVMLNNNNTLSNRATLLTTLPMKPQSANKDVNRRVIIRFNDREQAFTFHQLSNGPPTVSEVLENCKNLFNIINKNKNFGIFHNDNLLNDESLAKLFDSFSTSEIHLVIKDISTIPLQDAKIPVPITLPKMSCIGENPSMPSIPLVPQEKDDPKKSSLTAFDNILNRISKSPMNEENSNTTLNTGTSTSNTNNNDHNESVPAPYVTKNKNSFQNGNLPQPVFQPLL
Kind of experiment: PBM E-score (8-mer binding enrichment) (E-score (-0.5 to 0.5)); higher = stronger / more preferred TF binding. The following applies: protein concentration: 200 nM; construct: GST-full length. A digest of the protocol: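 Bound GST-tagged yeast transcription factors, applied at about 100-200 nM to double-stranded universal all-10-mer Agilent arrays, were detected with fluorescent anti-GST. Scans were normalised with masliner. A modified Wilcoxon-Mann-Whitney statistic, the E-score, was assigned to each ungapped eight-base word pooled with its reverse complement by the Universal PBM Analysis Suite.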
On to AACCCACG, for which the “PBM E-score” value amounted to 0.0933.

As for ACGCGAAA, the “PBM E-score” value is -0.0435.

With CAGTCGAC, the “PBM E-score” value amounted to 0.197.

As to CCCTTAAC, the “PBM E-score” value is -0.168.

For GCGAATCC, the “PBM E-score” value is 0.0147.

Turning to ACCAGTCC, the “PBM E-score” value was -0.0311.

On to CCTATCAA, for which the “PBM E-score” value was -0.182.

Turning to CGTGACTA, the “PBM E-score” value came to 0.419.

As to AGAGTCAT, the “PBM E-score” value was found to be 0.45.

TCTTCACA: the “PBM E-score” value turned out to be 0.0437.

In the case of CAACAATC, the “PBM E-score” value amounted to 0.273.

For CATGCATG, the “PBM E-score” value is 0.117.

ACTCCGAT: the “PBM E-score” value was 0.1.

Consider CCGCCCCA, for which the “PBM E-score” value is 0.349.

Turning to CTCATATC, the “PBM E-score” value was 0.203.

With ATAGGGCG, the “PBM E-score” value is -0.0674.

CATGACGA: the “PBM E-score” value came to 0.22.

GGGACTGA: the “PBM E-score” value was -0.174.

Turning to AATGAGTC, the “PBM E-score” value came to 0.426.

CGGGGTGA: the “PBM E-score” value amounted to 0.275.

With AATCACCT, the “PBM E-score” value worked out at 0.312.

TACGTTGA: the “PBM E-score” value worked out at 0.0682.

In the case of CATACCCC, the “PBM E-score” value was 0.105.

For AGCCATGC, the “PBM E-score” value is 0.128.

In the case of GGAGTCCA, the “PBM E-score” value turned out to be 0.163.

For ATGCATCC, the “PBM E-score” value stood at -0.152.

ATGATACC: the “PBM E-score” value was found to be 0.124.

Consider AGAGTATC, for which the “PBM E-score” value worked out at -0.0198.

Turning to AACTCGCC, the “PBM E-score” value is 0.00825.

In the case of ATTAGTCA, the “PBM E-score” value came out at 0.381.

Turning to GAGGAAGC, the “PBM E-score” value came to -0.151.

Take AATCATCA: the “PBM E-score” value is 0.374.

For ACAATCGT, the “PBM E-score” value is 0.0768.

For the sequence CAATCAGC, the “PBM E-score” value was 0.193.

On to CACAATGA, for which the “PBM E-score” value was 0.286.

As to AGTCAGTC, the “PBM E-score” value was 0.214.

With AAAGGTCA, the “PBM E-score” value was -0.173.

On to ATGCTGGA, for which the “PBM E-score” value was determined as -0.001.

For the sequence ACTACTAA, the “PBM E-score” value turned out to be 0.0623.

Regarding AGGTCATG, the “PBM E-score” value was 0.136.

As to AGAGTCCT, the “PBM E-score” value worked out at -0.17.

For the sequence ATTTACAA, the “PBM E-score” value is -0.101.

As to ATTTGACA, the “PBM E-score” value was found to be -0.00873.

Take AGGTGACG: the “PBM E-score” value was -0.0476.

CAACAACA: the “PBM E-score” value was 0.234.

Turning to GATCCATC, the “PBM E-score” value worked out at 0.194.

In the case of GGTTAGAC, the “PBM E-score” value was determined as -0.00016.

Regarding CCCTGCAC, the “PBM E-score” value was -0.0585.

On to AGTGTGAC, for which the “PBM E-score” value was 0.209.

Consider ACTCGGAT, for which the “PBM E-score” value is 0.186.

Turning to AATCATCC, the “PBM E-score” value is 0.405.

With CTGAACCA, the “PBM E-score” value amounted to 0.245.

Regarding AATCAGGG, the “PBM E-score” value came out at 0.133.

AAATCAGA: the “PBM E-score” value came to 0.0175.

In the case of ACGCTAGC, the “PBM E-score” value stood at -0.322.

For the sequence TGATTCAA, the “PBM E-score” value stood at 0.326.

As for CGGCAGTA, the “PBM E-score” value was -0.109.

ACACTTTA: the “PBM E-score” value turned out to be -0.0402.

On to CGCGATTC, for which the “PBM E-score” value was 0.278.

For the sequence AACTACTA, the “PBM E-score” value was 0.078.

As for GACTCATA, the “PBM E-score” value was 0.388.

On to CCTCATAC, for which the “PBM E-score” value is -0.119.

CAAGTCAG: the “PBM E-score” value was 0.208.

Turning to CACCAGAC, the “PBM E-score” value was 0.309.

Take ATTTTGGG: the “PBM E-score” value is -0.177.

For the sequence CAAGGGCG, the “PBM E-score” value is -0.203.

Regarding GTTAGTTA, the “PBM E-score” value is 0.137.

Take CACAACGC: the “PBM E-score” value was 0.134.

For GCGGGTCC, the “PBM E-score” value worked out at -0.00354.

Turning to AAAGCCAT, the “PBM E-score” value amounted to -0.0236.

Turning to ATCCATCA, the “PBM E-score” value was 0.289.

Take AATCACCG: the “PBM E-score” value is 0.266.

Consider CGACTAAC, for which the “PBM E-score” value is 0.303.

Turning to CAGTCACC, the “PBM E-score” value is 0.307.

Consider GTGGGTCA, for which the “PBM E-score” value came to 0.365.

For ATCAGGCC, the “PBM E-score” value was -0.0546.

On to CGTGGGGA, for which the “PBM E-score” value was determined as 0.0323.

Take GCCGTCTA: the “PBM E-score” value worked out at 0.00852.

As to TTACCTAA, the “PBM E-score” value was -0.0877.

As to AGTCGGCC, the “PBM E-score” value was 0.278.

In the case of CACACAGA, the “PBM E-score” value is 0.263.

Turning to ATCCAGGG, the “PBM E-score” value was -0.0888.

CTGACCCC: the “PBM E-score” value was found to be -0.0745.

Turning to CACTCACA, the “PBM E-score” value was 0.264.

Regarding AACGGTTG, the “PBM E-score” value is 0.038.

Regarding GTGGTAAC, the “PBM E-score” value is -0.0602.

These data come from the supplement of paper PMC3334620.
